# Hits are enriched below; roughly 19% of the tested compounds scored in any of these assays.
# KB-V1 MDR tox: qHTS assay for MDR1-selective chemotherapeutics: Primary screen using the drug-selected MDR subline cells KB-V1 | actives 3.4% (n = 400,000) | AID 1347076, 2019 | KB-V1 MDR cells viability, CellTiter-Glo, 72 h | Potency, µM (top dose mostly 46.1 µM), actives largely listed as cytotoxic; note: nearly all actives have a fitted effect of over 60% in size
#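 Drug-selected KB-V1 cells, grown in DMEM lacking phenol red with 10% FBS, receive compound titrations; after three days at 37 degrees C, surviving cell ATP is quantified by CellTiter-Glo luminescence and responses normalized and curve-fitted.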
# HT1080-NT tox: qHTS for induction of synthetic lethality in tumor cells producing 2HG: qHTS for the HT-1080-NT fibrosarcoma cell line. HT-1080-NT fibrosarcoma viability, CellTiter-Glo ATP luminescence, 48 h. Potency, µM (titrated, usually from 46.1 µM), for the others: at the top dose activity, negative = less viability, most hits filed as cytotoxic. actives 1.6% (n = 360,000). AID 686970, 2013;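 note: NT is the 2HG producing partner of a matched IDH1 knockdown line; 0% = DMSO-treated cells and -100% = media-only wells without cells; nearly all actives have a fitted effect of over 55% in size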
#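 Viability of the 2HG-overproducing fibrosarcoma line after 48 hours of compound exposure at 37 degrees C was determined by luminescence with CellTiter-Glo, and concentration-effect curves were then fitted and categorized.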
# HT1080 IDH1KD tx: qHTS for induction of synthetic lethality in tumor cells producing 2HG: qHTS for the HT-1080-IDH1KD cell line. HT-1080 IDH1 knockdown viability, ATP luminescence, 48 h. Potency, µM (highest dose often 46.1 µM), for inactives: top-dose activity, negative = toxicity, actives largely listed as cytotoxic. actives 2% (n = 360,000). AID 686971, 2013;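 note: 0% = DMSO wells and -100% = cell-free medium wells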
#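 Using the IDH1-knockdown HT-1080 line run in the same batch and compound series as the NT line, viability after 48 h at 37 °C was determined by CellTiter-Glo luminescence and expressed as % activity.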
# DT40 TDP1 no CPT: qHTS for Inhibitors of human tyrosyl-DNA phosphodiesterase 1 (TDP1): qHTS in cells in absence of CPT | Potency, µM (doses to about 46.2 µM), inactives show at the highest dose activity change, negative = growth inhibition, hits mostly inhibitors | actives 15% (n = 420,000) | DT40 Tdp1-/- hTDP1 cells, no CPT, ATP luminescence, 48 h; note: nearly all actives have a fitted effect of over 55% in size
#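 Readout: luminescence from CellTiter-Glo after 30 min in the dark at RT. Cells: DT40 Tdp1-/- with stable hTDP1, 400/well. Exposure: compounds alone, ≥48 hr, 37 °C.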
# TDP1 cell CPT: qHTS for Inhibitors of human tyrosyl-DNA phosphodiesterase 1 (TDP1): qHTS in cells in presence of CPT | chicken DT40 Tdp1-/-;hTDP1 cells + 20 nM CPT, ATP luminescence, 48 h | Potency, µM (top dose mostly 46.2 µM), for inactives: top-dose activity change, negative = growth inhibition, hits mostly inhibitors | actives 12% (n = 420,000) | AID 686979, 2013; note: nearly all actives have a fitted effect of over 55% in size
#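 Chicken DT40 Tdp1-/- cells stably complemented with human TDP1 were seeded at 400 cells/well in medium containing 20 nM camptothecin, exposed to pin-transferred compounds, and grown at 37 °C for at least 48 hr. Viability was read as ATP luminescence.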
# KB-3-1 cytotox: qHTS assay for MDR1-selective chemotherapeutics: Primary screen using the parental adenocarcinoma cell KB-3-1; KB-3-1 viability, CellTiter-Glo ATP luminescence, 72 h; Potency, µM (doses to about 46.1 µM), most hits filed as cytotoxic; actives 1.4% (n = 400,000); note: nearly all actives have a fitted effect of over 60% in size
#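 Luminescent ATP read-out (CellTiter-Glo) measures survival of drug-naive KB-3-1 cells after 72 h compound exposure at 37 °C. Titration series was screened from lowest to highest concentration, with DMSO vehicle plates as background controls.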
# The depositor's hits bear a star; i = inactive; ? = inconclusive; / = no result shown; [ ] = remark or other dose. Calls come from the whole dose curve; as a rule, active = well fitted curve in the direction sought with a large enough effect; inconclusive = small, poorly fitted or top-dose-only effect, or another doubt; inactive = no such curve, though single readings can be large; an effect the other way counts as inactive or inconclusive. Unless noted, % is set by controls: 0 for no effect and ±100 for the full control effect; potency is the fitted concentration of half-maximal effect.
SMILES,KB-V1 MDR tox,HT1080-NT tox,HT1080 IDH1KD tx,DT40 TDP1 no CPT,TDP1 cell CPT,KB-3-1 cytotox
COc1cc(Cl)c(C)cc1NC(=S)NN,?,12%,18%,18µM*,?,i
COc1cc2nc(SCc3ccc(C)cc3)n3nc(CCn4nc(C)cc4C)nc3c2cc1OC,i,/,/,1%,24%,i
O=C(Nc1nnc(-c2ccc(F)cc2)o1)c1ccco1,i,0%,-14%,?,?,i
CCOc1ccc2c(S(=O)(=O)O)cccc2c1[N+](=O)[O-],i,5%,18%,-17%,6%,i
CCCCC(=O)N(C)c1c(CC)nc2c(OCC3CCCCC3)cccn12,26µM*,?,?,21µM*,?,?
Cc1ccc(CNc2nc(NCc3ccccc3)nc3ccsc23)c(C)c1,?,26µM*,?,?,9.2µM*,?
COc1ccc(N2CCN(C(=O)c3cc4c(=O)oc5ccc(C)cc5c4s3)CC2)cc1,i,/,/,-13%,-1%,i
Cc1nc([N+](=O)[O-])c(Br)n1CC(=O)c1ccc2ccccc2c1,i,16µM*,?,21µM*,21µM*,i
Cc1cc(C)cc(OC(C)C(=O)Nc2c(C(=O)c3ccccc3)oc3ccccc23)c1 (stereo unspecified),i,/,/,2%,-1%,i
COc1ccc(CNC(=O)C2CCN(S(=O)(=O)c3cccc(-c4noc(C)n4)c3)CC2)cc1,i,/,/,9.2µM*,23µM*,i
O=c1[nH]c(SCc2ccc(Cl)cc2)nc2ccccc12,i,1%,1%,-11%,-22%,?
O=C(NCC(O)c1ccc([N+](=O)[O-])cc1)C(c1ccccc1)c1ccccc1 (stereo unspecified),i,0%,-8%,?,?,i
CCOc1ccc2nc(Cl)c(C3CC(c4ccc(C)cc4)=NN3C(=O)CCCC(=O)O)cc2c1 (stereo unspecified),i,/,/,-7%,-8%,i
N#CC[n+]1cc(-c2ccc(Cl)cc2)n2c1CCC2,i,2%,4%,0%,-5%,i
CCC(C(=O)Nc1ccon1)c1ccccc1 (stereo unspecified),i,24%,8%,2%,-1%,i
COc1cc2c(cc1OC)C(C)N(C(=O)c1sccc1C)CC2 (stereo unspecified),i,2%,-12%,-16%,?,i
CCOCc1ccccc1Nc1ncnc2onc(-c3ccc(Cl)cc3)c12,i,/,/,?,0%,i
O=C(Cc1ccc(OCCCc2ccccc2)cc1)NO,i,/,/,14µM*,11µM*,i
O=C(Nc1ccc(S(=O)(=O)NC2=NCCCCC2)cc1)c1ccc([N+](=O)[O-])s1,?,?,?,10µM*,5.2µM*,6.5µM*
CCCCCCCC(=O)N1CCN(c2cc3c(cc2F)c(=O)c(C(=O)O)cn3CC)CC1,i,-1%,-5%,?,23µM*,i
O=C(O)/C=C/c1ccc2c(c1)S(=O)(=O)N(C1CCCC1)[C@H]2CC(=O)O,i,/,/,-3%,-17%,i
O=C(NCc1ccco1)c1c2c(nc3ccccc13)CCC2,i,5%,9%,21µM*,15µM*,?
Cc1cc(C)c2c(c1)/C(=C/C(=O)c1ccc(Br)s1)C(=O)N2,23µM*,?,?,3.7µM*,4.6µM*,18µM*
COc1ccc2c(c1)c1c(c(=O)n(-c3ccccc3C)c(=O)n1CC(=O)N1CCCC1)n2C,i,/,/,?,?,i
COc1ccc(C(CNC(=O)c2ccc(-c3cccc(C(F)(F)F)c3)o2)N2CCOCC2)cc1 (stereo unspecified),i,-3%,-2%,21µM*,?,i
SMILES,KB-V1 MDR tox,HT1080-NT tox,HT1080 IDH1KD tx,DT40 TDP1 no CPT,TDP1 cell CPT,KB-3-1 cytotox
COc1ccc(C(c2nnnn2CCc2ccccc2)N2CCN(C3CCCC3)CC2)cc1 (stereo unspecified),i,-22%,2%,-16%,?,i
Cc1cc(C(=O)N2CCN(c3ccccc3)CC2)c(C)o1,?,4%,?,-6%,0%,i
Cc1ccccc1-c1cc(C(=O)Nc2sc(C)c(C)c2C(N)=O)c2ccccc2n1,16µM*,?,?,18µM*,16µM*,i
O=C(C[N+]12CCCc3cccc(c31)CCC2)c1ccc2ccccc2c1,i,/,/,7.1µM*,5µM*,?
C[C@H](CO)N1C[C@H](C)[C@@H](CN(C)S(=O)(=O)c2cccs2)OCc2cnnn2CCCC1=O,i,3%,11%,?,5%,i
COc1ccc(S(=O)(=O)N2CCc3ccccc32)cc1[N+](=O)[O-],i,-3%,-11%,?,23µM*,?
CCn1nc(C)cc1C(=O)Sc1ccc(C)cc1,i,-5%,-27%,?,?,i
COCCN1C(=O)CSCC1(C)C(=O)Nc1ccc2c(c1)OCCO2 (stereo unspecified),i,10%,23%,-14%,-28%,i
Cn1cc(CNCCCn2ncc3ccccc32)c(-c2ccccc2F)n1,?,4%,-2%,?,?,i
O=C1C=CC(=O)c2c(O)c(CO)c(CO)c(O)c21,i,-15%,-29%,2.9µM*,2.1µM*,i
COc1ccc2nc(NC(=O)c3nc(SC(C)C)ncc3Cl)sc2c1,i,/,/,-6%,-6%,i
O=C(Cn1nc(-c2ccccc2Cl)ccc1=O)Nc1ccccc1-c1ccccc1,?,-17%,-23%,18µM*,?,i
COc1cccc(-c2csc(Nc3ccc(Oc4ccccc4)cc3)n2)c1,i,-15%,-10%,?,?,i
N#CC(CCc1ccc([N+](=O)[O-])cc1)(CCc1ccc([N+](=O)[O-])cc1)C(N)=O,i,0%,-19%,13µM*,23µM*,i
Cc1ccc(F)cc1C(=O)N1CCCCC1c1cc(C(=O)NCc2ccccc2)no1 (stereo unspecified),i,6%,3%,?,13µM*,i
